The values below come from PubChem BioAssay (EPA / NIEHS).

Inconclusive results are not listed. Calls of active or inactive are those of the source. The calls were made as follows: active = hit-call score of the fitted dose curve at least 0.9, where 1 is the maximum; inconclusive = response in the unintended direction; inactive = score below 0.9.

Read-out in the assay: sulfotransferase (SULT2A), SULT2A1 (gene 6822)
The assay is described as follows: CLD_SULT2A_6hr: CellzDirect (CLD) Gene Expression Assay for sulfotransferase (SULT2A) at 6 hours (AID 2283669).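 Also: hits raise transcript level above the DMSO vehicle baseline.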 The protocol:
CLD_6hr is a cell-based, multiplexed-readout assay that uses hepatocyte, a human liver primary cell, with measurements taken at 6 hours after chemical dosing in a 96-well plate.CLD_SULT2A_6hr is one of 16 assay component(s) measured or calculated from the CLD_6hr assay. It is designed to make measurements of mRNA induction, a form of inducible reporter, as detected with chemiluminescence signals by Quantitative Nuclease Protection Assay (qNPA) technology.Data from the assay component CLD_SULT2A_6hr was analyzed at the endpoint, CLD_SULT2A_6hr, in the positive analysis fitting direction relative to DMSO as the negative control and baseline of activity. Using a type of inducible reporter, gain-of-signal activity can be used to understand changes in the reporter gene as they relate to the gene SULT2A1. Furthermore, this assay endpoint can be referred to as a primary readout. To generalize the intended target to other relatable targets, this assay endpoint is annotated to the transferase intended target family, where subfamily is sulfotransferase.
Human hepatocyte cultures were treated daily for two consecutive days with fresh dosing solutions containing appropriate concentrations of the 320 ToxCast chemicals (chemical identities were blinded to CellzDirect and other ToxCast collaborators), vehicle control (0.2% DMSO), and positive control inducers as summarized in Table 1. Due to the large number of treatment groups and chemicals examined, the ToxCast chemicals were divided into two groups (spanning two independent cultures of hepatocytes from separate donor preparations (Hu778: ToxCast plates 1 and 2; Hu776: ToxCast plates 3 and 4). Each preparation of human hepatocyte cultures was treated with respective vehicle control, medium only control, set of six positive controls/reference chemicals for the five hepatic receptor pathways, and a subset of eight of the ToxCast chemicals (indoxacarb, pyrithiobac-sodium, norflurazon, cyhalofop-butyl, methomyl, thiram, acetochlor, and propiconazole). These replicate data, coupled with internal replicates designed within the blinded ToxCast chemical library, provided additional data to evaluate interindividual differences between hepatocyte preparations and their potential impact on chemical profiles.Cell morphology and integrity were evaluated using phase-contrast microscopy as an indicator of hepatocyte cell health (Tyson & Green, 1987). Cultures for each treatment group (i.e., media, vehicle [0.2% DMSO], positive control inducers [multiple concentrations], and the ToxCast chemicals [multiple concentrations]) were observed and cell morphology was assessed relative to vehicle control cultures at each harvest time point (0, 6, 24, or 48 h). […] Images were evaluated at the conclusion of the study to assess changes in cell integrity and account for the effects of chemical exposure on uncharacteristic changes in concentration-dependent gene expression profiles. The results from these determinations of apparent cytotoxicity were annotated (yes/no) alongside the corresponding qNPA data for reference.At the conclusion of each treatment period, hepatocyte cultures (96-well) were washed with 1 volume of HBSS, lysed by addition of 25 ul ArrayPlate lysis buffer (HTG, Tucson, AZ), and 70 ul/well of Denaturation Oil, denatured by incubation at 95C for 10 min, and frozen at approximately -70C until analysis by nuclease protection assay (qNPA) (Roberts et al., 2007). For qNPA analysis, cell lysates were thawed at 50C for approximately 30 min, qNPA probes were added, and samples were incubated at 95C for 10 min to begin the detection process by denaturing the target RNA, dissociating the duplexes and secondary structure hybridization. At the conclusion of the hybridization period, S1 nuclease reagent was added to each sample to digest all nonprotected nucleotides at 50C for 60-90 min. […]
As to `CCCCC(CC)COC(=O)c1ccccc1C(=O)O` (stereo not given), the result was inactive.

Turning to `CCCN(CCC)C(=O)SCC`, the outcome was inactive. The same measure, in the same setting: the value for `CCSC(=O)N(CC(C)C)CC(C)C` was “inactive”. For `CCCN(CCC)c1c([N+](=O)[O-])cc(C(F)(F)F)c(N)c1[N+](=O)[O-]`, the call was inactive.

On to `CCOC(=O)[C@H](C)Oc1ccc(Oc2nc3ccc(Cl)cc3o2)cc1`, for which the call was inactive. Same read-out and setting: the value for `CCCOC(=O)c1ccc(C(=O)OCCC)nc1` was “inactive”; that for `CSC(=O)c1cccc2nnsc12` was “inactive”; that for `CCN(CC)C(=O)c1cccc(C)c1` was “inactive”. As to `O=C(O)C1(C(=O)Nc2ccc(Cl)cc2Cl)CC1`, the result was inactive. Same read-out and setting: the entry for `Oc1ccc(C(c2ccc(O)cc2)C(Cl)(Cl)Cl)cc1` is “inactive”; for `N#CSCSc1nc2ccccc2s1` it is “inactive”. Turning to `C=CCOC(Cn1ccnc1)c1ccc(Cl)cc1Cl` (stereo not given), the outcome was inactive. Take `CCCCOCCOCCOCc1cc2c(cc1CCC)OCO2`: the molecule was called inactive. As to `COC(=O)c1ccc(CNS(C)(=O)=O)cc1S(=O)(=O)NC(=O)Nc1nc(OC)cc(OC)n1`, the call was inactive. Still for that read-out and setting: the value for `CCC(C)OC(=O)N1CCCCC1CCO` (stereo not given) was “inactive”. Still for that read-out and setting: the value for `CC(C)(C)[C@@H](O)[C@@H](Cc1ccc(Cl)cc1)n1cncn1` was “inactive”; that for `CCCCC(CC)CN1C(=O)C2C3C=CC(C3)C2C1=O` (stereo not given) was “inactive”. In the case of `CCNc1nc(N)nc(Cl)n1`, the outcome was inactive. Still for that read-out and setting: the entry for `CCCOC(=O)NCCCN(C)C` is “inactive”; for `CN(C)C(=O)Nc1ccc(Cl)c(Cl)c1` it is “inactive”. Still for that read-out and setting: the entry for `CC1(C)C(C=C(Cl)Cl)C1C(=O)OCc1cccc(Oc2ccccc2)c1` (stereo not given) is “inactive”; for `COC(=O)CSc1cc(N=c2sc(=O)n3n2CCCC3)c(F)cc1Cl` it is “inactive”. On the same count and under the same terms, the value for `CCCCOC(=O)C(C)Oc1ccc(Oc2ccc(C(F)(F)F)cn2)cc1` (stereo not given) was “inactive”; that for `CCCCOC(=O)[C@@H](C)Oc1ccc(Oc2ccc(C(F)(F)F)cn2)cc1` was “inactive”; that for `CCOC(=O)NCCOc1ccc(Oc2ccccc2)cc1` was “inactive”. As to `C#CCOC(=O)[C@@H](C)Oc1ccc(Oc2ncc(Cl)cc2F)cc1`, the molecule was classed as inactive. Regarding `COC(=O)c1ccccc1C(=O)O`, the outcome was inactive. For the molecule `CC(C)(c1ccc(O)cc1)c1ccc(O)cc1`, the outcome was inactive. Regarding `S=C([S-])NCCNC(=S)[S-].[Mn+2]`, the AC50 is 3.97 µM (active).

As to `COc1c(Cl)ccc(Cl)c1C(=O)O`, the result was inactive.

With `CCCCCOC(=O)COc1cc(N2C(=O)C3=C(CCCC3)C2=O)c(F)cc1Cl`, the molecule was classed as inactive. Same read-out and setting: the value for `S=C(S)NCCNC(=S)S.[Mn+2].[S-]C([S-])=NCCN=C([S-])[S-].[Zn+2]` was “inactive”. For the molecule `COC(=O)c1c(Cl)nn(C)c1S(=O)(=O)NC(=O)Nc1nc(OC)cc(OC)n1`, the call was inactive.

On to `CCN(Cc1c(F)cccc1Cl)c1c([N+](=O)[O-])cc(C(F)(F)F)cc1[N+](=O)[O-]`, for which the molecule was called inactive. The same measure, in the same setting: the value for `COc1nc(C)nc(NC(=O)NS(=O)(=O)c2ccccc2OCCCl)n1` was “inactive”. As for `CCOC(=O)COc1cc(-n2ncc(C(F)(F)F)c(C)c2=O)c(F)cc1Cl`, the call was inactive. The same measure, in the same setting: the value for `Cc1nn(C)c(Oc2ccccc2)c1C=NOCc1ccc(C(=O)OC(C)(C)C)cc1` was “inactive”; that for `COC(=O)c1ccc(I)cc1S(=O)(=O)NC(=O)Nc1nc(C)nc(OC)n1` was “inactive”; that for `CCOC(=O)C(C)Oc1ccc(Oc2nc3ccc(Cl)cc3o2)cc1` (stereo not given) was “inactive”. On the same count and under the same terms, the value for `COC(=O)c1cccc(C)c1S(=O)(=O)NC(=O)Nc1nc(OCC(F)(F)F)nc(N(C)C)n1` was “inactive”.
